This test deals with T1, Aspartate--tRNA(Asp/Asn) ligase (Mycobacterium tuberculosis (strain ATCC 25618 / H37Rv)) (UniProt P9WFW3).
T1 sequence (whole entry): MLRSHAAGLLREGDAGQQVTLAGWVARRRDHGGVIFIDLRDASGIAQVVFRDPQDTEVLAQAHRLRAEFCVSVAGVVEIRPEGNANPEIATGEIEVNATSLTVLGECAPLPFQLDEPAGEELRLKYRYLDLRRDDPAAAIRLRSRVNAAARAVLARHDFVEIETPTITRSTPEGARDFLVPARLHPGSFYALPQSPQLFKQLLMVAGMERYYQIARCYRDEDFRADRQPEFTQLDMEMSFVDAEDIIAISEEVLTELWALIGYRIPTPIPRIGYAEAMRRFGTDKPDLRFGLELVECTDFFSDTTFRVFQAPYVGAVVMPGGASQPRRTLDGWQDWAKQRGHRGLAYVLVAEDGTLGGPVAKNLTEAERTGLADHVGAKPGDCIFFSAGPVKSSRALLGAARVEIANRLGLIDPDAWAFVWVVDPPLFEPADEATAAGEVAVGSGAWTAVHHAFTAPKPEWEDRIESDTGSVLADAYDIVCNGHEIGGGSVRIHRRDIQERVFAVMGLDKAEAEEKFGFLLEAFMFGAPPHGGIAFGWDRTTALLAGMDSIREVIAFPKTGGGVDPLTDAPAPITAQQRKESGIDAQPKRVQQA
Put plainly: Assay for Asp RNA synthetase-1 from Mycobacterium tuberculosis. Type of test: functional. Set-up: scale not given: in the data most compounds retested in dose-response had high values. The conditions noted are these: 30 µM.
Regarding `CCc1nc(CNC(=O)Nc2ccc(C(=O)NC)cc2C)cs1`, the Percent Effect is -0.0804%.

On to `Cc1ncc(C(=O)N2C[C@H]3CC[C@@H]2CN(S(=O)(=O)N(C)C)C3)c(C)n1`, for which the Percent Effect is -0.678%. With `O=C(O)c1ccc(F)c(S(=O)(=O)Nc2c(F)cccc2-n2cccn2)c1` the figure was -1.78%; with `CN(C)CCn1c(=O)oc2ccc(NC(=O)CC(C)(C)C)cc21`, 0.793%; with `Cn1c(C(=O)N2CCC(C(=O)N3CCCC3)CC2)c(Cl)c2ccccc21`, -5.07%. With `O=C1N(Cc2cccc(F)c2F)CCCC1(O)CNC1CCCC1` (stereo not given) the figure was -0.655%; with `CC(C)CN1CCc2[nH]cnc2C12CCN(C(=O)c1cccnc1)CC2`, 1.3%; with `O=C1N(Cc2cccc(F)c2F)CCCC1(O)CN1CCCOCC1` (stereo not given), -2.15%. Take `CC(C)c1nccn1CCCNC(=O)c1ccc(N(C)C)nc1`: the Percent Effect is -2.17%. The figure for `Cc1ccc(CNCc2nnc3n2CCCC3C(F)(F)F)o1` (stereo not given) is 0.425%. With `O=C(c1ccsc1)N1C[C@@H](CN2CCCC2)[C@@H](CO)C1` the figure was -2.54%; with `CCC(=O)NCC(=O)NCc1cc(Br)ccc1OC(F)F`, -1.92%; with `CCc1cc(N2CCSCC2)n2nc(C)c(C)c2n1`, 4.1%. Take `CN1CCCC(CNC(=O)N2CCN(Cc3ccon3)CC2)C1` (stereo not given): the Percent Effect is -6.42%. On to `CC(C)N1CCC(NCc2cccnc2N(C)Cc2ccccc2)CC1`, for which the Percent Effect was -1.94%.

Consider `CCCC(C)CN1CCC(n2cc(C3CCCC3)nn2)CC1` (stereo not given), for which the Percent Effect is 2.26%.

For the molecule `O=C(Nc1cccc(OCc2ccc(F)cc2)c1)C1COCCO1` (stereo not given), the Percent Effect was -1.28%. Regarding `CN1CCN(C(CNC(=O)CCn2cccn2)c2cccs2)CC1` (stereo not given), the Percent Effect was -1.05%. Regarding `Cc1cnn(Cc2cc(F)ccc2F)c1NC(=O)C1COCCO1` (stereo not given), the Percent Effect is -0.287%. The figure for `Cc1oc(C(=O)O)cc1S(=O)(=O)Nc1c(F)cccc1-n1cccn1` is -2.17%.

The values above are taken from ChEMBL document CHEMBL3988442, “University of Dundee, Small-Polar-MMV Screening Library” (2021).
